Bioassay records from PubChem BioAssay.
Sampled rows, rich in hits. Any-hit rate of the full collection: about 4.7%.
NTMT1 inhibitor: Primary qHTS for Inhibitors of N-terminal methyltransferase 1 (NTMT1): MTaseGlo Assay; AID 1645870, 2021; hit rate 2.5% among 59,000; Potency, µM (doses to about 114 µM), inactives show at the highest dose activity change, negative = inhibition, hits mostly inhibitors; N-terminal Xaa-Pro-Lys N-methyltransferase 1 (Homo sapiens), Q9BV86; NTMT1 MTase-Glo SAH luminescence, purified enzyme;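 further: potency means the concentration at half of the fitted maximal effect; plate controls were DMSO vehicle for no effect and no enzyme for full effect; nearly all actives have a fitted effect of over 65% in size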
Target sequence (Q9BV86 whole entry, looked up): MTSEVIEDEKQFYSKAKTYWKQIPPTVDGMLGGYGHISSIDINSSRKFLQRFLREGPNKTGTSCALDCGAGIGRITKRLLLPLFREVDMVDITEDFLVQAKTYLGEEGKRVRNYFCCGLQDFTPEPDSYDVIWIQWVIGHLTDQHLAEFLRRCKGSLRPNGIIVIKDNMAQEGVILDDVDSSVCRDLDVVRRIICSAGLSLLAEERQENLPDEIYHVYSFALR
FH mod: Identification of activators of human fumarate hydratase by quantitative high-throughput screening; FH coupled MDH/diaphorase resazurin fluorescence, 15 min; Potency, µM (series often up to 79.9 µM), without a hit: at the highest dose activity change, negative = inhibition, hits mostly inhibitors; hit rate 0.22% among 54,000; further: potency means the concentration at half of the fitted maximal effect; on the % scale 0 is the no-effect control and ±100 the full control effect; the screen sought activators but most active calls are inhibition curves; nearly all actives have a fitted effect of over 45% in size
DYRK1A inh-1: Assay for Inhibitors of Dual-Specificity Tyrosine-(Y)-Phosphorylation Regulated Kinase 1A (Kinase-Glo assay). shares compounds with NTMT1 inhibitor. recombinant DYRK1A, Kinase-Glo ATP depletion luminescence. Potency, µM (top dose mostly 76.9 µM), inactives show top-dose activity change, negative = inhibition, most hits filed as inhibitors. hit rate 80% among 100
CLK4 inh-1: Confirmation Assay for Inhibitors of CDC-like Kinase 4 (Kinase-Glo Assay): SAR round 2 | shares compounds with NTMT1 inhibitor | recombinant Clk4, Kinase-Glo ATP luminescence, 4.5 h | Potency, µM (doses to about 76.9 µM), for inactives: at the highest dose activity, negative = inhibition, usual class: inhibitors | hit rate 90% among 90 | AID 493204, 2011
CLK4 inh-2: Kinase Inhibition Study on Inhibitors of CDC-like Kinase 4 (Reaction Biology data): SAR round 2; Reaction Biology kinase assay, 10 uM ATP; hit rate 100% among 65; AID 504421, 2011; Potency, µM, actives largely listed as inhibitors; shares compounds with NTMT1 inhibitor; calls by dose curve
DYRK1A inh-2: Kinase Inhibition Study on Inhibitors of Dyrk1a (Reaction Biology data); hit rate 90% among 65; shares compounds with NTMT1 inhibitor; Reaction Biology kinase assay, 10 uM ATP; Potency, µM, actives largely listed as inhibitors;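 active means compounds that showed inhibition of Dyrk1a and received a fitted potency; inactive means compounds that showed no inhibition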
CLK2 inh: Kinase Inhibition Study on Inhibitors of CDC-like Kinase 2 (Reaction Biology data); hit rate 90% among 65; shares compounds with NTMT1 inhibitor; Potency, µM, actives largely listed as inhibitors; Reaction Biology kinase assay, 10 uM ATP;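 active means compound that inhibits Clk2 kinase in the dose series, with an IC50 potency reported; inactive means no inhibition seen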
CLK3 inh: Kinase Inhibition Study on Inhibitors of CDC-like Kinase 3 (Reaction Biology data). recombinant CLK3 kinase assay, 10 uM ATP. hit rate 40% among 65. Potency, µM, hits mostly inhibitors. shares compounds with NTMT1 inhibitor;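 active means compounds that inhibited Clk3 enough in the ten-dose series to give a half-maximal potency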
DYRK1B inh: Kinase Inhibition Study on Inhibitors of Dyrk1b (Reaction Biology data); shares compounds with NTMT1 inhibitor; Recombinant Dyrk1b kinase assay, 10 uM ATP; Potency, µM, usual class: inhibitors; hit rate 80% among 65;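 active means compounds whose dose response shows an inhibitor phenotype against the kinase Dyrk1b; inactive means compounds showing no inhibitor phenotype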
CLK1 RBC: Kinase Inhibition Study on Inhibitors of CDC-like Kinase 1 (Reaction Biology data). shares compounds with NTMT1 inhibitor. recombinant Clk1 kinase assay, 10 uM ATP. Potency, µM, actives largely listed as inhibitors. hit rate 90% among 65. AID 504430, 2011;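 active means compounds that block the splicing kinase Clk1 enough to give a fitted half-inhibition concentration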
Sfp qHTS opt: qHTS Assay for Inhibitos of Bacillus subtilis Sfp phosphopantetheinyl transferase (PPTase): Chemistry Optimization Followup; shares compounds with NTMT1 inhibitor; hit rate 78% among 230; Potency, µM (titrated, usually from 114 µM), without a hit: at the top dose activity change, negative = inhibition, usual class: inhibitors; purified Sfp PPTase enzyme activity, qHTS
Bsub HM489 growth: qHTS for Inhibitos of Bacillus subtilis Sfp phosphopantetheinyl transferase (PPTase): Chemistry Optimization Followup in B. Subtilis HM489 | shares compounds with NTMT1 inhibitor | B. subtilis HM489 (acpS-) growth, BacTiter-Glo, 5 h | Potency, µM (titrated, usually from 114 µM), for the others: top-dose activity change, negative = inhibition, hits mostly inhibitors | hit rate 50% among 220
Sfp PPTase gel: Gel-Based Assay for Inhibitos of Bacillus subtilis Sfp phosphopantetheinyl transferase (PPTase): Chemistry Optimization Followup; hit rate 54% among 220; shares compounds with NTMT1 inhibitor; Potency, µM (top dose mostly 250 µM), for the others: at the highest dose activity change, negative = inhibition, actives largely listed as inhibitors; purified Sfp PPTase, gel-based product detection
Sfp inh SAR2: qHTS Assay for Inhibitors of Bacillus subtilis Sfp phosphopantetheinyl transferase (PPTase): SAR Round 2; Potency, µM (highest dose often 57.1 µM), for the others: at the highest dose activity change, negative = inhibition, actives largely listed as inhibitors; hit rate 87% among 230; shares compounds with NTMT1 inhibitor; purified Sfp enzyme, PPTase activity, qHTS
HSD17B4 counter: Extended Characterization of HPGD Inhibitors: Counterscreen Against HSD17b4 | hit rate 10% among 230 | shares compounds with NTMT1 inhibitor | purified HSD17B4, estradiol/NAD+, NADH fluorescence | AID 743187, 2013 | Potency, µM (series often up to 57.1 µM), for inactives: at the highest dose activity change, negative = inhibition, most hits filed as inhibitors
ALDH1A1 inh: Extended Characterization of HPGD Inhibitors: Counterscreen Against ALDH1A1 | Potency, µM (highest dose often 57.1 µM), for inactives: at the highest dose activity change, negative = inhibition, hits mostly inhibitors | recombinant ALDH1A1, NADH fluorescence, propionaldehyde/NAD+ | AID 743195, 2013 | hit rate 93% among 230 | shares compounds with NTMT1 inhibitor
NNMT counter: Counterscreen qHTS for Inhibitors of N-terminal methyltransferase 1 (NTMT1): NNMT MTaseGlo assay | Potency, µM (titrated, usually from 57.1 µM), for the others: top-dose activity, negative = inhibition, hits mostly inhibitors | hit rate 10% among 120 | AID 1645878, 2021 | NNMT MTase-Glo luminescence, SAH detection | shares compounds with NTMT1 inhibitor
Target sequence (P40261 whole entry, looked up): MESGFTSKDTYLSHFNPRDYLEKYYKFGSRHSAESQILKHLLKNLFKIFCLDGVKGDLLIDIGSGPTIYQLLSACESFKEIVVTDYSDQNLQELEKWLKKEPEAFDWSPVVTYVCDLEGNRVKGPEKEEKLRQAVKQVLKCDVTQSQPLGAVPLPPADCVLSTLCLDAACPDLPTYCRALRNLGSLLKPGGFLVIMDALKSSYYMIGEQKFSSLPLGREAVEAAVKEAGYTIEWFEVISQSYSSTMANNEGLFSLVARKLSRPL
* = called active by the depositor; i = inactive; ? = inconclusive; . = not tested or not shown; [ ] = another dose, or the depositor's remark. Unless noted, the call rests on the fitted dose curve; in most records, active means well fitted curve in the direction sought with a large enough effect; inconclusive means small, poorly fitted or top-dose-only effect, or another doubt; inactive means no such curve, though single readings can be large; an effect the other way counts as inactive or inconclusive.

SMILES | NTMT1 inhibitor | FH mod | DYRK1A inh-1 | others
Cc1cccc(CNc2ncnc3ccc(-c4ccc5c(c4)OCO5)cc23)c1 | 5%[57.5 µM] | . | .
C/C=C(\C)C(=O)O[C@@H]1[C@@H](C)[C@]2(O)[C@@H]3C=C(C)C(=O)[C@H]3CC(CO)=C[C@H]2C2C(C)(C)[C@@]21OC(=O)C(C)CC (stereo not given in full) | 14%[29.8 µM] | -6%[53.3 µM] | .
c1nc(N2CCC(N3CCCC3)CC2)c2cc(-c3ccc4c(c3)OCO4)ccc2n1 | ? | . | 23µM* | CLK4 inh-2=10*;DYRK1A inh-2=i;CLK2 inh=i;CLK3 inh=i;DYRK1B inh=i;CLK1 RBC=15µM*
CCN(CCc1cn(C)cn1)c1ncnc2ccc(-c3ccc4c(c3)OCO4)cc12 | ? | . | 2.3µM*
COc1c2cc(c(O)c1OC)-c1cc(ccc1O)CCC(O)CCCC2 (stereo not given) | -2%[29.8 µM] | 6%[53.3 µM] | .
CCCN(Cc1cccs1)c1ncnc2ccc(-c3ccc4c(c3)OCO4)cc12 | ? | . | 0.82µM*
Cn1cnc(CCNc2ncnc3ccc(-c4ccc5c(c4)OCO5)cc23)c1 | 12% | . | 1.5µM*
Cc1cccc(CNc2ncnc3ccc(-c4cccc(Cl)c4)cc23)c1 | 6% | . | .
CC(C)(C)CNc1ncnc2ccc(-c3ccc4c(c3)OCO4)cc12 | . | . | 0.0091µM*
Cc1noc(C)c1-c1ccc2ncnc(NCc3ccccc3F)c2c1 | -15% | . | .
Cc1nc(CCNc2ncnc3ccc(-c4ccc5c(c4)OCO5)cc23)cs1 | -21% | . | . | CLK4 inh-1=0.065µM*
CCCNc1ncnc2ccc(-c3ccc4c(c3)OCO4)cc12 | . | . | . | CLK4 inh-1=0.041µM*
C[C@@H]1CC(=O)Nc2cccc(-c3cnn(C(C)(C)C)c3)c2N1 | 14% | . | .
Cc1ccnc(NC(=S)NCCN(C)c2cccc(C(F)(F)F)c2)c1 | -3% | . | . | Sfp qHTS opt=?;Bsub HM489 growth=3%;Sfp PPTase gel=-11%;Sfp inh SAR2=?;HSD17B4 counter=-5%;ALDH1A1 inh=15µM*
c1nc(NCc2ccoc2)c2cc(-c3ccc4c(c3)OCO4)ccc2n1 | ? | . | 0.092µM* | CLK4 inh-2=0.038*;DYRK1A inh-2=0.13µM*;CLK2 inh=0.88µM*;CLK3 inh=4.7µM*;DYRK1B inh=0.94µM*;CLK1 RBC=0.11µM*
O=C([C@H](Cc1ccc(O[S+](=O)([O-])c2cccc3cccnc23)cc1)N[S+](=O)([O-])c1cccnc1)N1CCN(c2ccccc2)CC1 | 6% | . | .
